Reference: PMC13494018
A number with no mark means an inactive call. No rule for the calls is given here.

B1: d3r1_design_ppi_541_dldesign_0_cycle1_af2pred (protein)
chain: MEEEKKKIEEEIEEVKEALKEAEKLFAKDPVAGAKYAENLAIALKKRGLSEEAINLAKEAAEKLKAEAEKVKAA
B2: d3r1_design_ppi_576_dldesign_0_cycle1_af2pred (protein)
chain: GEEEEKAKETIKKMEELAKKGAENPEKGKEYVAEAMRIGRETAKELSEEVGEKVLKKAEEIASEAMKKVLENKKKLA
B3: d3r1_design_ppi_230_dldesign_0_cycle1_af2pred (protein)
chain: TLAESALKALKVIGKAAVEVAKELGEEVYKKVKKEVEKLLKEVESASPEERAKLAAEAAKKMQKKLEELEKLLKEKKKK
B4: d3r1_design_ppi_237_dldesign_0_cycle0_af2pred (protein)
chain: TPLEQLGKLVKEAKKAAKEAKELIKKGKAKEAAKLAREAAKKQIEKAKKIGEEYPEAKASAEAAAAYIEALAKEVEKEAKAAEA
B5: d3r1_design_ppi_369_dldesign_0_cycle1_af2pred (protein)
chain: AVPAELREILSKQALAKMEELEKEAKEKADTPEGLEVMEEAAEWFREAAKGLRAAGDEETAKKMEEKAKELEELAKEKKEK
B6: d8r1_design_ppi_1244_dldesign_0_cycle0_af2pred (protein)
chain: EEEEKEEKETYEKAYYLAKAAINAVNTGKEAAVASGKAALIAAGKLIPEWAAEAKAAKTAEEIKAVAEKLAEAAKKKIE
B7: d3r1_design_ppi_688_dldesign_0_cycle0_af2pred (protein)
chain: MEELAEKAAKTASAALKEYATEEEKEEAEKKSKEFEKLAEEGKKNPEKAEEVLKELLEKAKEYQKKLEEKEKKEKEE
B8: d3r1_design_ppi_608_dldesign_0_cycle1_af2pred (protein)
chain: ATEEAKKYAEKAKELAKKAEEAAKKEGVEAGEEYLEKAKEEVLKAYKYAAESGDEEAKKAAEEALEAVEKAEKEIEKIKKEKE
B9: d3r1_design_ppi_404_dldesign_0_cycle1_af2pred (protein)
chain: NKVEVAQKAYDKAKEAKEKMIKEAKENPEAKPKIPEIEALMKKAQEEAVGKAVELLDKGATPEEALKAAEKIIKEAEKKAKEIIE
B10: d3r1_design_ppi_25_dldesign_0_cycle1_af2pred (protein)
chain: SMAAKSAELRAESRRESILAAARQFAAENPAQGPRALAKAEELVAKAKEFAAATKDPAEAAAFAAQQAEEFRAYLAALEAEAA
B11: d8r1_design_ppi_1354_dldesign_0_cycle1_af2pred (protein)
chain: SRAAAAKAFGKAAVEQLKKLAKAAGAEEARKLAKQLQADFAAFAAAVPEVAAEFKAAAEAAKKAAEEVAKEQEAKAAAAAAA
B12: d3r1_design_ppi_123_dldesign_0_cycle1_af2pred (protein)
chain: DPAVETTKANGKALLTKVAKEAAEVAAKIDPAKAKEITDYAAKALKAGDVTEIAKAVKKVSEELEKYKKELEKKEKEA
B13: d3r1_design_ppi_404_dldesign_0_cycle0_af2pred (protein)
chain: SMTEIAQKAYEKAEEARKKMLKKAEEDPEARPKLPEIEALMKEAREKAVSAVVELLTKGESEEEAMKKAEEIIEEAKKEAEKIMK
B14: d8r1_design_ppi_92_dldesign_0_cycle1_af2pred (protein)
chain: ERERERAAIRALLATVDAEYAKAAKEGPEAADAGIERVAAAAAAAGALGPDTASAGRFAVGVYRTLAEKVKAAWAA
B15: d3r1_design_ppi_79_dldesign_0_cycle0_af2pred (protein)
chain: MTDEEIAKKLIEVAKKAKEEAEKKLKDDPEKVKKVKEIAEEAIKEAKKDPKKGPEALQKAAEEMEKLVKE
B16: d8r1_design_ppi_427_dldesign_0_cycle0_af2pred (protein)
chain: MSRIAAWVIAAISAAATDPAEADKVAARAAEEALANPEKADEALALAAETARAAGLDAATVDAAVARIRALVAAL
B17: d3r1_design_ppi_121_dldesign_0_cycle0_af2pred (protein)
chain: DEALKTAEKAAKEVEELAKEAKEAGDEETAKGLEEMLEKIKELLEKAKKDPSKAKEYAKTAEAIAKVAKKNYEESLKKLKEEKE
B18: d3r1_design_ppi_589_dldesign_0_cycle1_af2pred (protein)
chain: MEEDAKKAQEVADLLAKTAATGPAYADEAIAKTAEVLGPYFAEKLKKAIAAGPEEVKKMYDIVKQHAENIKAA
B19: d3r1_design_ppi_340_dldesign_0_cycle1_af2pred (protein)
chain: EKEKVRKEAEKAIKKAKAAAKAAKAGKDLKAAEKAVKEAAKAAKAAVEAGDPELAEKVAKAAQEASTALNAALSKRLAA
B20: d3r1_design_ppi_121_dldesign_0_cycle1_af2pred (protein)
chain: MKALEEAKKAAEKVKKLAKEAKELGDEETAKGLKEMEEEIKKLYKKAKEDPSKAEEYAEIAKKIAEIAKKHYEESKKKLEKEKE
B21: d3r1_design_ppi_687_dldesign_0_cycle0_af2pred (protein)
chain: MKKEEEEKKKKEKLKKKVEEKKEELKELKKAKEELEKAIEKLKPLAEKDPRIKANAEAAKKAAEEELKKKEEELEKLKKELE
B22: d3r1_design_ppi_135_dldesign_0_cycle1_af2pred (protein)
chain: GSLEEYEKLLAENSKLAVEKATKAAKEEVKKKGTEEAAKEATKRLEALAKALKSSGFKGTKEEAEKAKEAAKKLEKEAKKIAK
B23: d3r1_design_ppi_36_dldesign_0_cycle1_af2pred (protein)
chain: EEERLKEAEETYKKLLEELYKESLKEIEEAAKKGPEAAKKALEKAKAEFDEYEKGLLPEYAKEVKEKLEKEAEKLIKKAK
B24: d3r1_design_ppi_418_dldesign_0_cycle1_af2pred (protein)
chain: DKNEAIKNTLKGAEKAVKELKKEAIKDPEKAEEYAKRAEEIAKAAKELAKQGTEEAKEEAKKVEKEAKEAKKEAKKVVEEKKKKE
B25: d3r1_design_ppi_168_dldesign_0_cycle1_af2pred (protein)
chain: ANKEEAKKAATEGQDAMAELRALKKEGGDPEEIKKAGDKAIESYEKAGELDPSIKERADKMIEAAKKLTEEGIKASKEK
B26: d3r1_design_ppi_175_dldesign_0_cycle1_af2pred (protein)
chain: GSAATLAATAAKLAVKSAKKEMEEAKKNPETGPERLEKYAEILEKAAKDAKATGTAEAKEAAKEAEKEAKKAKEEAKKLK
B27: d8r1_design_ppi_1117_dldesign_0_cycle1_af2pred (protein)
chain: AAAEAQARALAAELLAEAFDDPELAARALALPPHHAAALAAGQIVAKKSDEEAAAAVARANQVHALAAAAAAAA
B28: d3r1_design_ppi_418_dldesign_0_cycle0_af2pred (protein)
chain: SEAEAVKATLKGAKETVKELKKEAEKNPEKAEEYAKEAEKIAKAAEKLAEKSSEEAKKEAKEVKEEAKEAKKLAKKIIEEKKAKE
B29: d3r1_design_ppi_578_dldesign_0_cycle0_af2pred (protein)
chain: MEELEEARKRADELEKEVKKLEPLFKEASKEAAELAENAKKAIEAAKKFIEDKSQIELAQRAVDQAEKNLKLAKELMEKILKEK
B30: d3r1_design_ppi_595_dldesign_0_cycle1_af2pred (protein)
chain: DLFKKGIEEAEKAYKKYPKLGLAVAQLVLAKYFLEAAKKSTPEEAKNYLEAAKLALEKSKELLKEVEAKLKAE
B31: d8r1_design_ppi_860_dldesign_0_cycle0_af2pred (protein)
chain: DEAYELAAEALARASELRAAAAAARAARGAAGVAEAAALDAEAVRVLEEAAKKLKALGSGLGKNLEAAARRLAERAAAATAAARA
B32: d3r1_design_ppi_130_dldesign_0_cycle0_af2pred (protein)
chain: SASEKANNELAAKLAVESAKKYLEEAEKLEKEDKEKAKKLLKEIAEKAEAGVKAFADSPEAPELKKLAEEAKAKIEEI
B33: d3r1_design_ppi_123_dldesign_0_cycle0_af2pred (protein)
chain: SENDKITLEQAKKLLEKEAKRAAEVAEKIDKEKAKKIKKYAEEALKKGKLTELAKAVKKVSEELEKYEKKLKEEEEKA
B34: d3r1_design_ppi_677_dldesign_0_cycle1_af2pred (protein)
chain: MEEKKKKIDEKLILAGELAKKNGLLGEIVAKKAIEEGRKAGITEFSEEAVEALKIAFAAGAAARAALAAALA
B35: d3r1_design_ppi_578_dldesign_0_cycle1_af2pred (protein)
chain: MEELEEAKKRAEELKKEVEENKEKFKEASKEAQELADNSLKAIKAAFKYIEEKEEVENAKRAVEVAEENYKKAKELAEKLLKEK
B36: d3r1_design_ppi_648_dldesign_0_cycle0_af2pred (protein)
chain: GEEAAKKSKEAEKALEEAKKILKEGGKEGEEKAKKLVEEKVKELKKWGKETGTGGEALAKILKEEFEKAKKEK
B37: d8r1_design_ppi_568_dldesign_0_cycle1_af2pred (protein)
chain: AARHLALAIRGVLKADDAGDAEAAAKAKALLAKAAAALAAGDEAAAKAYATQAAAVADPAYAPVAEAVAAAAAA
B38: d3r1_design_ppi_53_dldesign_0_cycle1_af2pred (protein)
chain: ASEADRAQVRAEGMAEALKLRAEAAAPLLSPEAVAEIKALAEKMAADPENRDAYYAAAVALLDAALAAAKA

Chain of VTCN1, Q7Z7D3 (Q7Z7D3 whole entry): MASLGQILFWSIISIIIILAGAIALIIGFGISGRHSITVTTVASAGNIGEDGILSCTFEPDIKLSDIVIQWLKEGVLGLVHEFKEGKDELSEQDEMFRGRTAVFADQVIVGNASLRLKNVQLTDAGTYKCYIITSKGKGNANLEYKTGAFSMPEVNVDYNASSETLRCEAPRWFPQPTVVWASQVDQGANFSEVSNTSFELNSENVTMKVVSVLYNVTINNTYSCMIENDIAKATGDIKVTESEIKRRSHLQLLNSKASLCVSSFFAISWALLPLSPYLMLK
Chain of PDL1, Q9NZQ7 (Q9NZQ7 whole entry): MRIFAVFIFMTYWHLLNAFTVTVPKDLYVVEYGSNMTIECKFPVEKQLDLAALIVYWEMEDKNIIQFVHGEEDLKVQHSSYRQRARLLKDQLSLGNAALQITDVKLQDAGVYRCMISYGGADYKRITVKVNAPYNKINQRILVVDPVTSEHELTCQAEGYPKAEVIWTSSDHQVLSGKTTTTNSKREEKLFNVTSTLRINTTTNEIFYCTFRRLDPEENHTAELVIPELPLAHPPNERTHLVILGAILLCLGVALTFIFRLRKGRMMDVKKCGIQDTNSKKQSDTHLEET

Binder | binding in a display sort (VTCN1, Q7Z7D3) | binding in a display sort (PDL1, Q9NZQ7)
B1 | not found | –
B2 | not found | –
B3 | not found | –
B4 | not found | –
B5 | not found | –
B6 | – | not found
B7 | not found | –
B8 | not found | –
B9 | not found | –
B10 | not found | –
B11 | – | not found
B12 | not found | –
B13 | not found | –
B14 | – | not found
B15 | not found | –
B16 | – | not found
B17 | not found | –
B18 | not found | –
B19 | not found | –

Binder | binding in a display sort (VTCN1, Q7Z7D3) | binding in a display sort (PDL1, Q9NZQ7)
B20 | not found | –
B21 | not found | –
B22 | not found | –
B23 | not found | –
B24 | not found | –
B25 | not found | –
B26 | not found | –
B27 | – | not found
B28 | not found | –
B29 | not found | –
B30 | not found | –
B31 | – | not found
B32 | not found | –
B33 | not found | –
B34 | not found | –
B35 | not found | –
B36 | not found | –
B37 | – | not found
B38 | not found | –
